Assay results taken from the supplement of paper PMC6555819.

Tests used:
Assay in all cases: PBM binding z-score (relative to random genomic background probes); higher = stronger binding; sequences stand for … in GC…GCGATTGACAGCGTAGAATGAAGG
[1] = system: FXR:RXRa (NR concentration 270 nM, RXRa partner concentration 90 nM)
In short: (§1)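 Random background probes are the reference for binding z-scores. These scores derive from regression-normalized fluorescence on custom Agilent 4×180K protein-binding microarrays incubated 1 h with ligand-free nuclear receptor dimers. Binding was detected with antibodies against each partner (one per run).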

[2] = system: LXRa:RXRa (NR concentration 270 nM, RXRa partner concentration 90 nM)
In short: as §1

[3] = system: LXRa homodimer (NR concentration 270 nM)
In short: as §1

[4] = system: LXRb:RXRa (NR concentration 270 nM, RXRa partner concentration 90 nM)
In short: as §1

[5] = system: LXRb homodimer (NR concentration 270 nM)
In short: as §1

[6] = system: PPARa:RXRa (NR concentration 270 nM, RXRa partner concentration 90 nM)
In short: as §1

[7] = system: PPARg:RXRa (NR concentration 180 nM, RXRa partner concentration 90 nM)
In short: as §1

[8] = system: PPARg:RXRa 270nM:90nM, anti-RXR (NR concentration 270 nM, RXRa partner concentration 90 nM)
In short: as §1

[9] = system: PPARg:RXRa 30nM:10nM, anti-RXR (NR concentration 30 nM, RXRa partner concentration 10 nM)
In short: as §1

[10] = system: PPARg:RXRa 90nM:30nM, anti-RXR (NR concentration 90 nM, RXRa partner concentration 30 nM)
In short: as §1

Row | Sequence | PBM binding z-score [1] | PBM binding z-score [2] | PBM binding z-score [3] | PBM binding z-score [4] | PBM binding z-score [5] | PBM binding z-score [6] | PBM binding z-score [7] | PBM binding z-score [8] | PBM binding z-score [9] | PBM binding z-score [10]
1 | TCGTGTAGATCAGCAGGTTAAGAAAGCTGGCCAA | -0.188 | 0.0517 | -0.312 | 0.0213 | -0.844 | 0.437 | -0.564 | 0.79 | 1.98 | 1.42
2 | GCTAGTTGGTCAGTAAAAGGTCACAGACCGGTCG | 3.72 | 4.57 | 4.2 | 4.1 | 0.607 | 5.07 | 3.41 | 4.95 | 2.71 | 4.5
3 | ATCTCTCGGTAACCAAGTTCAGTGAATGCCGAAC | 0.00199 | 0.567 | 1.33 | 0.672 | 0.975 | 0.668 | -0.0283 | 0.289 | -0.287 | 0.0566
4 | GCTTACGGGTCAGAGGTTATAGCATGAATAGAAT | 5.2 | 3.46 | 0.404 | 3.77 | 0.261 | 5.92 | 9.08 | 7.82 | 6.2 | 8.57
5 | ATCGAAAGGTAGAGGTGAGTATAGAGAAAGGGAA | 0.781 | 0.589 | 0.209 | 0.313 | 0.482 | 0.942 | 1 | 0.958 | 0.813 | 0.82
6 | CTCCAAAGGTCGTGCTCAGGTGAGTATACCAAAC | 5.95 | 4.42 | 0.227 | 3.67 | 0.361 | 5.08 | 3.62 | 4.58 | 1.3 | 3.35
7 | CCAGACGGGTGAGAAGGTAACTCAGCCTCGATTA | -0.446 | -0.488 | -0.527 | -0.4 | -1.08 | 0.109 | 0.208 | 0.0448 | -0.616 | -0.191
8 | GCGATTGGGGCAAAGCAGGTTACCATAAGGTTGG | 0.351 | 0.0851 | -0.253 | 0.678 | -0.273 | 1.11 | 0.77 | 0.405 | -0.0974 | 0.132
9 | TCTATTAGTTGATTAGGGCAGCCGAAACAGCGGA | 0.608 | 0.627 | 0.0696 | 0.52 | 0.663 | 1.01 | 0.0121 | 1.92 | 3.66 | 2.93
10 | CAAACTAGGTCACCGGAAGGTCAACGTCCGCATG | 6.21 | 6.05 | 4.21 | 4.6 | 1.1 | 6.13 | 9.54 | 8.04 | 5.72 | 7.83
11 | CAAATTAGGTCAAGGTCAAAGTCGGTTTGTGCCA | 6.89 | 5.96 | 4.73 | 4.86 | 2.29 | 6.17 | 9.22 | 8.16 | 6.73 | 8.31
12 | CGAACTAGGTCAGAACAGGACCGTGAAGGATGAT | 0.998 | 0.352 | -0.566 | 0.148 | -0.568 | 2.94 | 5.07 | 4.33 | 1.63 | 3.44
13 | CAAAGTAGGTCACAGAGGTCAAAGTCCGTGCGTA | 7.06 | 6.7 | 7.7 | 6.5 | 2.52 | 6.75 | 10.4 | 8.33 | 7.56 | 8.58
14 | CCTCGGAGGACAGAAGGGCAGAGCTGTCCGCTTT | -0.424 | -0.658 | -0.967 | -0.952 | -1.04 | -1.11 | -0.572 | -0.994 | -1.32 | -1.13
15 | GCTAGTTGGTCAGTAAAAGGTCACATACCGGTCG | 2.76 | 4.16 | 4.82 | 4.01 | 0.816 | 4.22 | 2.57 | 4.42 | 2.3 | 3.92
16 | CCTAGCAGGCCAATCTGGGTCACTTAAGGCTTGA | 0.716 | 1.48 | -0.236 | 0.733 | -0.723 | 2.96 | 1.68 | 2.03 | -0.218 | 1.33
17 | TCATAGAGGTAAACAGGTGAAAGTCCGTAAGTTA | 0.648 | 0.794 | -0.178 | 0.62 | -0.997 | 2.14 | 1.65 | 2.55 | 2.8 | 2.68
18 | CAAACTAGGTCACCGGAAGTTCAAAGTCCGCATG | 5.16 | 5.88 | 4.93 | 4.26 | 1.06 | 5.9 | 9.18 | 7.54 | 5.95 | 7.54
19 | TCAAATAGGTAAAGGTGAAAGTCGAACGATATGA | 0.93 | 1.78 | 0.0504 | 1.72 | 0.00812 | 3.48 | 3.34 | 4.34 | 5 | 4.99
